Assay results from the supplement of paper PMC10681739.

Molecular target: RUNX1 (UniProt Q01196)
Assay: RUNX1 binding intensity (PBM fluorescence), RUNX1 alone (arbitrary fluorescence units); higher = stronger binding
Settings: RUNX1 concentration 2 nM; ETS1 concentration 0 nM
Description: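 Cooperative gcPBM on 36-bp genomic probes with neighbouring ETS1 and RUNX1 sites. Recombinant human RUNX1 (2 nM) was incubated alone or with ETS1 (25 nM) and detected with anti-RUNX1 antibody plus Alexa488 secondary. Values are medians over 4 replicate spots; the RUNX1+ETS1 data were normalised to the RUNX1-only data. The probes sit in constant array flanks that are not printed.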
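Note: Full-length recombinant human RUNX1 bound to double-stranded 36-bp genomic probes on a high-density microarray, scored as Alexa488 fluorescence per spot via anti-RUNX1 antibody, median of four replicate spots.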

RUNX1, sequence (Q01196 whole entry): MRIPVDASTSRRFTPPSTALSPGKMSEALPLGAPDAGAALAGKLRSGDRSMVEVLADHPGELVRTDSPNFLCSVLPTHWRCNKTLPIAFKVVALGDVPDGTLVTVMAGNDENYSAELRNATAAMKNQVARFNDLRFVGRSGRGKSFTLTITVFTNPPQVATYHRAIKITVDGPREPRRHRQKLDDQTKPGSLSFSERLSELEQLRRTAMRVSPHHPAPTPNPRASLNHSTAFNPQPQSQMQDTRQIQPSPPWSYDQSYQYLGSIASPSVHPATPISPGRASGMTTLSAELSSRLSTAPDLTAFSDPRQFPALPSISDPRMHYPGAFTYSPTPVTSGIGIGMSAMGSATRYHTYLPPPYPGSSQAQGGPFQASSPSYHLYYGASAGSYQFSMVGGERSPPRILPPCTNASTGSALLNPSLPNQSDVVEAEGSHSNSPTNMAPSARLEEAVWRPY

Sequence | RUNX1 binding intensity
GGGCGGGTGAGACCAGGATGTGGGTTCCCCCACCTT | 775
CCTGCCTGACCGGAAGTGCCCGCAACCCCACCGACC | 1180
CTTAGCACTTCAGCCGGAAACCACAGCATACATTTC | 1460
AATATCCTGTATGTCATGCTTAAAAAGCCACAAAAC | 875
TGTCATCCCGGAAACTGATAACAAGACCGCGAGTCA | 807
CCAGCAAAGGAAGCTTGGTCAACCACAGCAGCCTGT | 850
TTTCACTTCCGGCATGTTTTTCACCCACAGGGATAT | 1130
CCGCCGCGCGCCGGATGCTAAGACCGCGATTTCCCC | 781
GGTCTCACCGCTCTTCCGCTTGCGGTTTCGGGGGCC | 2320
TCCGGAAGTCGGAGGAACACCCCAGCCGCCGCAGCC | 751
CTCTGAACTTCCTCTCTTTTAACCACAACTTACTAC | 10500
TAAGTGAATTTCCTGCCCGCCTCCGCCCACAGCGTA | 809
CGATGCTTCCGGCCTCCTATTGGGTGGTTTCTTGGC | 789
GCGGAGGCGGAAGTCGTGCTGCTGCTGACCACGGCT | 741
GTATCACTTCCTGTTTTCCTCTGTGGCTTACTGCTG | 1300
TGGGTGCCGGATTCGGTGAGTGTGGTTCTCATGATG | 654
TTGGCTTTGTGTTTCCGCGGTGTTGGTAGAGTCTCG | 875
TTAGCACATCCTGGGTACACAGACCACAGCCTCCTC | 972
ACAGGAAGAGATATTATATCTCCCTGCGGTTGGTTT | 904
CCCCTCACTTCCCTCAACCCTTCCCACAAACTGGGA | 1920

Sequence | RUNX1 binding intensity
TATTTCCTGTGCACAGAAGCAGCTGGGCCGCAGAGT | 697
GAGCCACCGGAAACGGAGCTGCGGCCGCGCCCCGCC | 747
TACAGCTGGAACGTCCTGTGGTTAACATTCTGCTCT | 1130
TATTGTGTACTTCCCCTTCATGTTGTGGTTGGCTTT | 1120
GAGGACGCGGAAGTCCTTCTTGCGGGGCGGAGCTAG | 664
CCAGCCACTTCCGCTCGTCCGCCTAATACCGCGCCT | 1420
CCATCCAGGAAGCTTATGGTGCGACCGCAGTGTGCC | 908
AACAGGCAAAGGACAGGATGTGGTGAGCGTCGGCCC | 774
CCCTCTCTTCTTCCTCCCCCACCACAAAAGTCACAG | 2440
GCAACAGGAAGGACCAAGTCCCCTCCCGCAATTTTA | 888
GACTCCATTTCCCGTCGGCTCGCGGTGGGAGCGCCG | 981
ACAGGAAATGACTTAGGGAAAGTCCCAACCGCAATC | 1230
AAGGCAAACAGGAAATCATAACCACAAACCAGGAAC | 2880
ACTTGACTTCCTGTGGGGTGTGTGGTGTCTGCACTT | 798
CCCGCTACACAAGGCGGATGTGGTACCCTCACTTGT | 891
GATGCTTGTTCAGGATGCGGTTTCTTGCAGCAAGTT | 3420
GCAGAGAGGAAGTGTGGGGGTGGAGGAGGCCGCAGA | 828
AAACCCCAAACAGGAAGTGGTAAAGCAACCTGCATC | 826
TCAAGAAAACAGGAAACTCTCAAAACCAAGTTCTGA | 773
CTCTTCCTGCCTGTCCGTGGCTGGTGTGGTTTGCGT | 958
